Shown is part of a subset that was picked to be rich in hits.
FECH inh = inhibitors of human ferrochelatase. P22830. purified FECH, Ni-mesoporphyrin absorbance 550 nm. calls only at 10 µM (by protocol). 3.3% of 20,000 active. AID 1671448;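 active means enzyme reaction rate more than 3 SD below the solvent-only control wells on the same plate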;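 further: lower slope than DMSO wells means FECH inhibition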
Target sequence (P22830 whole entry, looked up): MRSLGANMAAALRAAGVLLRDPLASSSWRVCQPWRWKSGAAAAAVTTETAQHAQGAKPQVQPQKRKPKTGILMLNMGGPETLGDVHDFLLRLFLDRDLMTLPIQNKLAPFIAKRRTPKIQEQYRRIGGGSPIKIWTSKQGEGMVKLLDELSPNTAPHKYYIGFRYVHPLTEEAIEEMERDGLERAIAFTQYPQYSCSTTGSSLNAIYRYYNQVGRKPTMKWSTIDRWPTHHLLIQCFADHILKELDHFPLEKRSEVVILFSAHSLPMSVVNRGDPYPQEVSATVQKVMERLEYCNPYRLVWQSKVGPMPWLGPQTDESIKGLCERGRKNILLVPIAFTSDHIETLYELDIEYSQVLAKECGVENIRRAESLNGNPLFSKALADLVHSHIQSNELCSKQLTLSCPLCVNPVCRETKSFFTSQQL
The depositor's hits bear a star.

Results for CC(C)c1ccc2c(c1)-c1ccccc1S(=O)(=O)N2CC(=O)NCCSC1CCCCC1 ?
FECH inh: inactive

Results for COc1ccc(CN2CCCN(CC(=O)Nc3ccc4c(c3)OCCO4)S2(=O)=O)cc1 ?
FECH inh: inactive

What do the screens show for `O=c1cc(CN2CCc3ccccc3C2)nc2nc(NCc3ccccc3)[nH]n12`?
FECH inh: inactive

How did CSc1nc(Nc2ccc(N3CCCC3)cc2)c(C#N)c(-c2ccccc2)n1 do in these assays?
FECH inh: inactive

How did Cc1ccc(-c2nc3cccnc3n2CCNS(C)(=O)=O)cc1 do in these assays?
FECH inh: inactive

How did Cc1cccc(-c2cc(N3CCN(C(=O)Nc4ccc(C)cc4C)CC3)ncn2)c1 do in these assays?
FECH inh: inactive

Results for Cc1ccc(NC(=O)CN2CCN(Cc3cccc(Cl)c3)S2(=O)=O)cc1 ?
FECH inh: active
